High-throughput results deposited in PubChem BioAssay by National Center for Advancing Translational Sciences (NCATS).
In the library only some 7.8% were active in any assay of this set; here they are far more common.
Marburg entry inh – Marburg virus entry inhibition; Marburg virus pseudotyped entry inhibition, cell reporter; Potency, µM (doses to about 37.8 µM), most hits filed as inhibitors; hit rate 1.8% among 300,000; AID 540276; calls by dose curve; tested in HEK293 cells
LASV entry inh – inhibitors of Lassa virus binding or cell entry; Lassa virus pseudotype entry inhibition, cell reporter; Potency, µM (series often up to 37.9 µM), hits mostly inhibitors; hit rate 1.2% among 300,000; AID 540256; calls by dose curve; tested in HEK293 cells; also: nearly all actives have a fitted effect of over 50% in size
HCV inh – inhibitors of hepatitis C virus infection. Huh7.5.1 HCVcc-Cre infection, luciferase reporter, 44 h. Potency, µM (highest dose often 41.8 µM), actives largely listed as inhibitors. hit rate 3.4% among 340,000. AID 651820; active = well fitted inhibition curve with a large enough effect; inconclusive = small, poorly fitted or top-dose-only effect, or another doubt; inactive = no such curve, though single readings can be large or run the other way
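HCVcc-Cre virus at an moi near 0.5 was added right after compound to cells cultured 4 h from seeding (1,000 cells/well). Luciferase activity was determined 44 h later, 15 min after substrate addition at RT.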
VACV mCherry inh – inhibitors of vaccinia virus infection (mCherry reporter signal); Potency, µM (top dose mostly 36.5 µM), most hits filed as inhibitors; hit rate 0.63% among 310,000; Vaccinia virus mCherry reporter infection, fluorescence; AID 720579; calls by dose curve; tested in A549 cells; also: nearly all actives have a fitted effect of over 35% in size
HCMV antiviral – blocks human cytomegalovirus replication; hit rate 4.5% among 410,000; activity change, negative = inhibition, % at 57.5 µM; HFF cells, HCMV-luciferase reporter, 72 h; active compounds read low; AID 1259415; in the data active = activity change below about -60%; inconclusive = no clear call, values can overlap the other calls; inactive = above about -39%
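Human foreskin fibroblasts infected with luciferase-reporter HCMV at MOI 1 PFU/cell, compounds at two doses. Luciferase measured 72 h post infection; normalized to buffer-only basal and Salinomycin (10uM) controls.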
VACV Venus inh – vaccinia inhibition (Venus reporter). AID 720580. Potency, µM (doses to about 36.5 µM), hits mostly inhibitors. Vaccinia virus Venus reporter expression, fluorescence. hit rate 0.46% among 330,000; calls by dose curve; tested in A549 cells; also: nearly all actives have a fitted effect of over 30% in size
Each line names hits and unclear results; the compound was inactive in the other large screens; ! = a repeat was not active.

COc1c2ccccc2nn1-c1ccc(-c2cn(Cc3ccccc3)nn2)cc1	none (no result: Marburg entry inh, LASV entry inh, HCV inh, VACV mCherry inh, VACV Venus inh)
CCOc1ccc(Cn2c(CNS(=O)(=O)c3ccc(Cl)s3)nc3cccnc32)cc1	HCMV antiviral inconclusive (no result: Marburg entry inh, HCV inh)
Fc1ccc(NC(=S)NN=Cc2ccccc2Cl)cc1	Marburg entry inh inconclusive
CCSc1nc2ccc(OC)cc2cc1C#N	Marburg entry inh inconclusive, HCV inh 10µM
CC(=O)/C=C/n1c(=S)oc2ccccc21	Marburg entry inh 13µM, LASV entry inh inconclusive, HCV inh 4.5µM, HCMV antiviral -100, VACV Venus inh inconclusive
CC1CCCN(C(=O)Cn2c(=O)n(CC3CCC(C(=O)NC(C)C)CC3)c(=O)c3sccc32)C1 (stereo not given)	none (no result: Marburg entry inh, HCV inh)
COc1cccc(NC(=O)Nc2nc(-c3ccc(OC)c(OC)c3)cs2)c1	Marburg entry inh inconclusive, LASV entry inh inconclusive, HCV inh 2.8µM, VACV mCherry inh inconclusive, HCMV antiviral -99, VACV Venus inh 14µM
O=C(/C=C\Nc1ccccn1)c1ccccc1	Marburg entry inh inconclusive, LASV entry inh 2.5µM
CC(=O)c1ccc(N2C(=O)N(Cc3ccccc3C#N)c3ccccc3S2(=O)=O)cc1	none (no result: Marburg entry inh, HCV inh)
CC(=O)c1ccccc1C(=O)NCC1Cc2cccc(-c3cccnc3)c2O1 (stereo not given)	none (no result: Marburg entry inh, LASV entry inh, HCV inh, HCMV antiviral)
Cc1ccc2nc(SCC(=O)NCC3Cc4cccc(-c5nc(C)cnc5C)c4O3)[nH]c2c1 (stereo not given)	none (no result: Marburg entry inh, LASV entry inh, HCV inh, HCMV antiviral)
Cn1nc(C(F)(F)F)c2cc(C(=O)Nc3ccc(F)c(Cl)c3)sc21	Marburg entry inh inconclusive, LASV entry inh inconclusive, HCV inh inconclusive, HCMV antiviral -75.3
Cc1ccc([C@H]2C[C@@H](O)[C@H](n3cc(COC(=O)c4ccccc4)nn3)CN2C(=O)C2CCCCC2)cc1	LASV entry inh inconclusive (no result: Marburg entry inh, HCV inh)
Cc1nn(Cc2ccc(F)cc2)c2sc(C(=O)Nc3ccc(N4CCOCC4)cc3N3CCOCC3)cc12	Marburg entry inh inconclusive, LASV entry inh inconclusive, HCV inh inconclusive, VACV mCherry inh inconclusive, HCMV antiviral -67.2, VACV Venus inh inconclusive
Oc1c(C(c2ccco2)N2CCN(C(c3ccccc3)c3ccccc3)CC2)sc2ncnn12 (stereo not given)	HCV inh 14.1µM (no result: LASV entry inh)
Cc1ccc(C(=O)/C=C/Nc2cccc(O)c2)cc1	Marburg entry inh inconclusive, LASV entry inh inconclusive
COc1cc(OC)c(C2=NOC(C(=O)N3CCCc4ccccc43)C2)cc1Cl (stereo not given)	Marburg entry inh inconclusive, HCV inh 5.62µM (no result: VACV mCherry inh, VACV Venus inh)
CCOC(=O)c1c(C)n(C)c2cc(CN(C)C)c(O)c(S(=O)(=O)c3ccccc3)c12	HCMV antiviral -69.2
OCC(O)C[n+]1cccc(Br)c1 (stereo not given)	none (no result: Marburg entry inh, LASV entry inh, HCV inh, HCMV antiviral)
COC(=O)c1c(C)oc2ccc(N(C(=O)c3ccncc3)S(=O)(=O)c3cc(C)ccc3C)cc12	LASV entry inh inconclusive, VACV mCherry inh inconclusive, HCMV antiviral -65 (no result: HCV inh)
O=C(CC(c1cccs1)N1Cc2ccccc2C1=O)Nc1ccc(Cl)cc1 (stereo not given)	none (no result: Marburg entry inh, HCV inh)
Cc1cnc(-n2ncc(C(=O)N(C)Cc3cccc4ncccc34)c2C(C)C)nc1-c1ccc(F)cc1	none (no result: Marburg entry inh, LASV entry inh, HCV inh, HCMV antiviral)
Cc1cc(SCC#N)n2nc(C)c(-c3ccccc3)c2n1	HCV inh inconclusive, VACV mCherry inh inconclusive, HCMV antiviral -72.8
CCOC(=O)c1cc(-c2ccccc2)sc1NC(=O)C(C)OC(=O)c1cccnc1OCC (stereo not given)	Marburg entry inh inconclusive, HCV inh 3.5µM
Cc1ccccc1N(C(=O)c1snc(C(N)=O)c1N)C(C(=O)NC1CCCCC1)c1ccc(O)cc1 (stereo not given)	Marburg entry inh inconclusive, LASV entry inh 11µM, HCV inh 10µM, VACV mCherry inh inconclusive
O=[N+]([O-])c1ccc(SCc2c(F)cccc2Cl)nc1	Marburg entry inh inconclusive, HCMV antiviral -60.8
COc1ccc(N=C2SCC(c3ccccc3)=NN2C)cc1	HCV inh inconclusive (no result: Marburg entry inh, LASV entry inh, VACV mCherry inh, VACV Venus inh)
Cc1cc(Br)cc2c(C(=O)Nc3c(C)n(C)n(-c4ccccc4)c3=O)cc(-c3cccs3)nc12	Marburg entry inh 6.5µM, LASV entry inh inconclusive, HCV inh inconclusive, HCMV antiviral -63
COc1ccc(Cl)cc1NC(=O)CN(C)C(=O)c1cc2c(F)cccc2s1	HCV inh 4µM (no result: Marburg entry inh, LASV entry inh, VACV mCherry inh, VACV Venus inh)
C[N+](C)(CCCCCI)c1ccc(/C=C/c2nc3ccccc3s2)cc1	none (no result: Marburg entry inh, LASV entry inh, HCV inh, HCMV antiviral)
Cn1c(CN2CCCCC2)nc2cc(NC(=O)c3cccc(Br)c3)ccc21	Marburg entry inh inconclusive, LASV entry inh inconclusive, HCV inh 5.6µM, HCMV antiviral -95!, VACV Venus inh inconclusive
O=C(Nc1ccc2nc(SCC(=O)N3CCCC3)sc2c1)c1ccc(Br)cc1	none (no result: HCV inh)
Cn1nc([N+](=O)[O-])nc1S(C)(=O)=O	Marburg entry inh inconclusive, LASV entry inh inconclusive, HCV inh 10µM, VACV mCherry inh inconclusive, HCMV antiviral inconclusive
Cc1cc(OCC(=O)Nc2sc3c(c2C#N)CC(C)(C)NC3(C)C)c(C(C)C)cc1Cl	HCV inh 3.2µM (no result: Marburg entry inh, LASV entry inh, VACV mCherry inh, VACV Venus inh)
CCOc1ccc(NC(=O)c2ccc3c(=O)n(-c4ccc(OC)cc4OC)c(=S)[nH]c3c2)cc1	HCMV antiviral -82 (no result: Marburg entry inh, LASV entry inh, HCV inh, VACV mCherry inh, VACV Venus inh)
O=C(COC(=O)Cc1c(Cl)cccc1Cl)NCc1ccccc1	VACV mCherry inh inconclusive, HCMV antiviral -68 (no result: Marburg entry inh, LASV entry inh, HCV inh)
CCOC(=O)[C@H]1[C@H]2COc3ccc(OC)cc3[C@@H]2N2C(=O)c3cc(OC)ccc3NC(=O)[C@@]12C	none (no result: Marburg entry inh, LASV entry inh)
COC(=O)[C@H]1[C@H](CO)[C@H]2Cn3c(cccc3=O)[C@@H]1N2Cc1cocn1	none (no result: Marburg entry inh, LASV entry inh, HCV inh, VACV mCherry inh, VACV Venus inh)
O=C(CSc1nnc(-c2c[nH]c3ccccc23)o1)N1c2ccccc2CCc2ccccc21	Marburg entry inh inconclusive, LASV entry inh inconclusive, HCV inh 7.9µM, VACV mCherry inh inconclusive, HCMV antiviral -89, VACV Venus inh inconclusive
CCCn1c2c(c(O)c(C(=O)NCc3ccccc3)c1=O)CCCC2	HCV inh 5µM
Cc1ccc2nc(Nc3nc(CSc4nnc(C)s4)cc(=O)[nH]3)nc(C)c2c1	HCV inh inconclusive, HCMV antiviral -81 (no result: LASV entry inh)
CCC1CN(C(=O)Nc2cc(C)ccc2OC)c2cc(Cl)ccc2O1 (stereo not given)	HCMV antiviral -61 (no result: Marburg entry inh, HCV inh)
O=C(N/N=C/c1ccccc1O)c1ccc2c(c1)OCO2	Marburg entry inh 5µM, LASV entry inh inconclusive, HCV inh 5.6µM, VACV mCherry inh inconclusive, HCMV antiviral -92, VACV Venus inh inconclusive
Cc1c(CCCN)c2ccccc2n1Cc1ccccc1	HCV inh 11µM, VACV mCherry inh inconclusive (no result: Marburg entry inh, LASV entry inh)
Cc1cc(Br)c2[nH]c3c(c2c1)CCCC3=O	HCV inh 10µM, VACV Venus inh inconclusive (no result: VACV mCherry inh)
O=c1[nH]c(NC2CCCCC2)nnc1Cc1ccccc1	none (no result: VACV mCherry inh, VACV Venus inh)
Cc1ccc(C)c(NC(=O)N2CCc3cc(S(=O)(=O)N4CCC(C)CC4)ccc32)c1	none (no result: HCV inh)
CCC(C(=O)Nc1cc(OC)c(NC(=O)c2ccccc2)cc1OC)c1ccccc1 (stereo not given)	LASV entry inh inconclusive, HCV inh 11µM
